Drawing on PubChem BioAssay (NCI), this text covers growth for 16 compounds.

Holding throughout (test): NCI-60 one-dose screen, 48 h (100 = growth as untreated, 0 = no growth, -100 = all killed)
One assay relates to NCI-H23 lung. To be noted: 10 µM unless noted.
The test system of the next assay is NCI-H322M lung. The note with it: 10 µM unless noted.
In the next assay the test system is HOP-62 NSCLC. To be noted: 10 µM unless noted.
In the next assay the test system is NCI-H460 lung. To be noted: 10 µM unless noted.
The next assay deals with NCI-H522 lung. To be noted: 10 µM.
Another assay deals with A549/ATCC NSCLC. To be noted: 10 µM unless noted.
A further assay has as its system 786-0 renal. To be noted: 10 µM unless noted.
For a further assay, the system named is COLO 205 colon. To be noted: 10 µM unless noted.

This is part of a sample that, as a whole, favours compounds with a hit. Of some 83,000 tested, about 20% had one in any assay.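 Cells were grown in 96-well plates and exposed to the test compound at a single concentration for 48 hours; results are reported as percent growth, with values below 10 considered active.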 Unmarked numbers belong to inactive results. The source made the active and inactive calls.

Consider `O=C1c2ccccc2C(=O)c2c(Nc3ccc(CCO)cc3)ccc(O)c21`, for which the growth is 93.3% with NCI-H23 lung; 68.5% in the assay on NCI-H322M lung; 107% in the assay on HOP-62 NSCLC; 56% in the assay with NCI-H460 lung; 71.5% with NCI-H522 lung; 67.5% in the assay on A549/ATCC NSCLC. For the same compound, the growth in the assay on 786-0 renal is 104%; in the assay on COLO 205 colon it was 49.1%.

In the case of `O=C1/C(=C/c2ccc(Cl)cc2)N=C(c2ccccc2)N1CCc1cccs1`, the growth is 61.4% in the assay with NCI-H23 lung; 82.2% in the assay with NCI-H322M lung; 108% in the assay on HOP-62 NSCLC; 23.3% in the assay on NCI-H460 lung; 23% with NCI-H522 lung; 30.6% in the assay on A549/ATCC NSCLC. Further, the growth was 50.9% in the assay with 786-0 renal and 100% with COLO 205 colon.

In the case of `CCCOC(=O)c1ccc2c(c1)[N+](=O)C(C(=O)c1ccccc1)=C(C(F)(F)F)[N+]2=O`, the growth was -75.6% (active) in the assay with NCI-H23 lung; -91.7% (active) with NCI-H322M lung; -96.5% (active) in the assay with HOP-62 NSCLC; -69.9% (active) with NCI-H460 lung; -92.6% (active) with NCI-H522 lung; -88.1% (active) with A549/ATCC NSCLC. Besides, the results for the growth with 786-0 renal and with COLO 205 colon were -81.2% (active) and -92.3% (active), respectively.

Take `Clc1ccccc1Nc1ccc2nnc(-c3ccncc3)n2n1`: the growth with NCI-H23 lung is 101%; with NCI-H322M lung, 102%; with HOP-62 NSCLC, 112%; in the assay on NCI-H460 lung it was 109%; with NCI-H522 lung it was -55.8% (active); in the assay with A549/ATCC NSCLC it was 89.9%. In addition, the growth with 786-0 renal is 75.7%; in the assay on COLO 205 colon it was 106%.

`Cc1nc2nc(C(F)(F)F)[nH]c2nc1C`: the growth with NCI-H23 lung is 107%; with NCI-H322M lung, 110%; in the assay with HOP-62 NSCLC, 93.2%; in the assay on NCI-H460 lung, 111%; in the assay on NCI-H522 lung, 90.1%; with A549/ATCC NSCLC it was 99.7%. Further, the results for the growth in the assay with 786-0 renal and in the assay on COLO 205 colon were 93.5% and 108%, respectively.

Take `Clc1ccc(Nc2nc(Nc3ccccc3)nc(Nc3ccc(-c4cc(-c5ccc(Cl)cc5)on4)cc3)n2)cc1`: the growth with NCI-H23 lung was 72.2%; in the assay with NCI-H322M lung, 77.6%; in the assay on HOP-62 NSCLC it was 75.6%; in the assay on NCI-H460 lung it was 7.19% (active); with NCI-H522 lung, 26.2%; with A549/ATCC NSCLC it was 38.9%. Moreover, the values for the growth in the assay on 786-0 renal and in the assay with COLO 205 colon were 53.9% and 69.8%, respectively.

For `Cc1oc2c(c1C(=O)N1CC[C@@H](N)C1)C(=O)c1c(c(O)c3ccccc3c1O)C2=O`, the growth is 45.3% in the assay on NCI-H23 lung; 33.5% with NCI-H322M lung; 31.9% with HOP-62 NSCLC; 2.29% (active) in the assay with NCI-H460 lung; 21% in the assay on NCI-H522 lung; 12.4% with A549/ATCC NSCLC. Besides, the growth was 41% in the assay on 786-0 renal and 13.1% with COLO 205 colon.

With `CC1SC(c2ccc(Cl)cc2)N(CCc2cccs2)C1=O` (stereo not drawn), the growth with NCI-H23 lung was -0.245% (active); in the assay on NCI-H322M lung, 21.7%; in the assay on HOP-62 NSCLC, 15.2%; with NCI-H460 lung it was -24.4% (active); with NCI-H522 lung, -48.9% (active); in the assay on A549/ATCC NSCLC, 1.08% (active). Further, the values for the growth in the assay with 786-0 renal and in the assay on COLO 205 colon were -49.4% (active) and -60.5% (active), respectively.

Consider `Cc1cc(=O)c2c(C)ccc(C)c2[nH]1`, for which the growth with NCI-H23 lung was 100%; with NCI-H322M lung, 109%; in the assay with HOP-62 NSCLC, 104%; in the assay with NCI-H460 lung, 111%; with NCI-H522 lung it was 96.2%; in the assay with A549/ATCC NSCLC, 93.1%. For the same compound, the growth in the assay with 786-0 renal was 96.4%; with COLO 205 colon, 125%.

With `O=C(O)c1ccccc1Oc1cc(-c2ccco2)nc(OCCBr)n1`, the growth in the assay on NCI-H23 lung was 105%; in the assay on NCI-H322M lung, 100%; with HOP-62 NSCLC, 101%; in the assay on NCI-H460 lung it was 110%; in the assay on NCI-H522 lung, 103%; with A549/ATCC NSCLC, 94.2%. For the same compound, the growth is 100% in the assay on 786-0 renal and 109% in the assay on COLO 205 colon.

For `O=S(=O)(Nc1ncccn1)c1ccc(Nc2ccc3nnc(-c4ccncc4)n3n2)cc1`, the growth was 99.6% in the assay on NCI-H23 lung; 112% in the assay with NCI-H322M lung; 104% with HOP-62 NSCLC; 96.4% in the assay on NCI-H460 lung; 113% in the assay with NCI-H522 lung; 104% with A549/ATCC NSCLC. In addition, the values for the growth in the assay on 786-0 renal and with COLO 205 colon were 103% and 107%, respectively.

Regarding `Cc1ccc(S(=O)(=O)c2ccc3[nH]c(=O)[nH]c(=O)c3c2)cc1`, the growth was 102% with NCI-H23 lung; 106% in the assay with NCI-H322M lung; 106% in the assay on HOP-62 NSCLC; 114% in the assay on NCI-H460 lung; 84.9% in the assay on NCI-H522 lung; 80.7% in the assay with A549/ATCC NSCLC. Also, the growth with 786-0 renal was 96.5%; in the assay with COLO 205 colon, 99.3%.

In the case of `COc1cc(/C=C2\C(=O)N(c3c(Cl)cccc3Cl)c3ccccc32)cc(OC)c1O`, the growth in the assay on NCI-H23 lung is 48.1%; with NCI-H322M lung it was 48.2%; in the assay with HOP-62 NSCLC it was 48.6%; with NCI-H460 lung it was -4.41% (active); with NCI-H522 lung, 28%; in the assay on A549/ATCC NSCLC, 16.9%. The growth with 786-0 renal is 13.9%; with COLO 205 colon, 74.8%.

Turning to `COc1cc(/C=C/C(=O)C(=Cc2ccc(F)c(F)c2)C(=O)/C=C/c2ccc(O)c(OC)c2)ccc1O`, the growth in the assay on NCI-H23 lung was -24.6% (active); with NCI-H322M lung, 59.4%; in the assay on HOP-62 NSCLC, 22.1%; in the assay on NCI-H460 lung it was 1.97% (active); in the assay on NCI-H522 lung, -48.3% (active); in the assay on A549/ATCC NSCLC it was 44.2%. The figures for the growth in the assay on 786-0 renal and in the assay with COLO 205 colon were 40.8% and 58.1%, respectively.

Consider `O=C1NC(=S)S/C1=C\c1cccc([N+](=O)[O-])c1`, for which the growth was 89.6% in the assay with NCI-H23 lung; 132% in the assay with NCI-H322M lung; 114% with HOP-62 NSCLC; 104% with NCI-H460 lung; 107% with NCI-H522 lung; 103% in the assay on A549/ATCC NSCLC. Also, the growth in the assay on 786-0 renal was 91.5%; in the assay with COLO 205 colon, 110%.

As to `O=C(NCc1cccnc1)c1ccc([N+](=O)[O-])o1`, the growth in the assay on NCI-H23 lung is -89.1% (active); in the assay on NCI-H322M lung it was -6.13% (active); in the assay with HOP-62 NSCLC it was -4.75% (active); in the assay on NCI-H460 lung it was -64.3% (active); in the assay on NCI-H522 lung, -66.5% (active); in the assay on A549/ATCC NSCLC, -10.5% (active). Moreover, the growth was 4.89% (active) in the assay on 786-0 renal and -77% (active) in the assay on COLO 205 colon.
